PNC inhibitor: perinucleolar compartment assembly inhibition. PC3M PTB-GFP, PNC prevalence imaging, 16 h; hits give low values. activity change (PNC), negative = inhibition, % at 10 µM. hit rate 3.1% among 140,000. AID 2417;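 active = readout at or below -70, meaning at least 70% loss of cells showing the perinucleolar compartment, a nuclear body marking cancer cells; inconclusive = readout between -30 and a set limit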
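Read-out is percentage of cells bearing a perinucleolar compartment, from automated 20x imaging of fixed, Hoechst-stained PC3M PTB-GFP cells. Cells were seeded 4 h, then exposed 16 h to compound (23 nl of library stock) in duplicate plates.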
Luc counter: blocks Kinase-Glo luciferase, a counter-screen artifact; Q27757; Kinase-Glo luciferase, ATP luminescence, 8 min; Potency, µM (titrated, usually from 38.3 µM), usual class: inhibitors; hit rate 0.28% among 200,000; AID 1379; active = well fitted inhibition curve with a large enough effect; inconclusive = small, poorly fitted or top-dose-only effect; note: nearly all actives have a fitted effect of over 60% in size
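Light output from Kinase-Glo luciferase with luciferin and 10 uM ATP in 50 mM imidazole pH 7.2, KCl, MgCl2, Tween 20, BSA; compound pin-delivered, 8-min ambient incubation, then luminescence read.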
HPGD block: blocks human HPGD enzyme activity | P15428 | purified HPGD, NADH fluorescence kinetic, PGE2 substrate | Potency, µM, most hits filed as inhibitors | hit rate 4.3% among 150,000
Target sequence (P15428 whole entry, looked up): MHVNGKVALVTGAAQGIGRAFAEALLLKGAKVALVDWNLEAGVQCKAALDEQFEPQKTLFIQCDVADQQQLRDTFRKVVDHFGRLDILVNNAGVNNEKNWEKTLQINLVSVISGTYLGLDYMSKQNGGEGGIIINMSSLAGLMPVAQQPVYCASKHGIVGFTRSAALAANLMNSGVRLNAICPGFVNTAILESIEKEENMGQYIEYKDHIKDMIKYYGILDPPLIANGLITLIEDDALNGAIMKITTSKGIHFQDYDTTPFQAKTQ
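20 nM HPGD preincubated 15 min at room temperature with compound in 50 mM Tris-HCl pH 8, 0.01% Tween 20. Started with 1 mM NAD+ and 30 uM prostaglandin E2; NADH fluorescence (360/450 nm) read 5 times over 30-s intervals, last minus first.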
IMPase cell inh: IMPase inhibition in cells. P97697. CHO-M1 cells, IP1 accumulation, HTRF TR-FRET ratio. inhibition (IP1 accumulation), % at 46.1 µM. 120,000 tested, under 10 active. AID 901; active = well fitted curve in the direction sought with a large enough effect in the signal ratio, not every such curve was filed as active; inconclusive = small, poorly fitted or top-dose-only effect, or a change in a side signal; inactive = no such curve, though single readings can be large or run the other way; the % refers to the signal ratio;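 note: cells stimulated with carbachol in lithium chloride buffer; higher means more IMPase inhibition seen as more IP1 and lower FRET ratio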
Target sequence (P97697 whole entry, looked up): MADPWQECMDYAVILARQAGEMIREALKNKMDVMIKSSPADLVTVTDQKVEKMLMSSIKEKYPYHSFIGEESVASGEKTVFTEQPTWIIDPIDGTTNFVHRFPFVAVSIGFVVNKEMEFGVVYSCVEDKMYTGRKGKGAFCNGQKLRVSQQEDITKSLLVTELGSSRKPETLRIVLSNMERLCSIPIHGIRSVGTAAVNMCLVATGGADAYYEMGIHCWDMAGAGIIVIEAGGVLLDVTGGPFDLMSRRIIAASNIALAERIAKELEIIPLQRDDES
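Measured: the HTRF emission ratio (665/620 nm) plus the 620 nm donor channel, each fitted to the Hill equation to give AC50. Cells were CHO-M1 given compounds up to 46 uM and a 30 min carbachol stimulation at 37C.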
ALDH1A1 inh: inhibitors of human aldehyde dehydrogenase 1A1; hit rate 7.3% among 220,000; Potency, µM (highest dose often 75.3 µM), usual class: inhibitors; P00352; Purified ALDH1A1, NADH fluorescence, propionaldehyde substrate; AID 1030
Lamin A splicing: changes lamin A minigene splicing in HeLa cells | HeLa LMNA splicing GFP/RFP minigene ratio, 48 h | Potency, µM (titrated, usually from 46.1 µM), usual class: inhibitors | hit rate 0.01% among 200,000 | AID 1487; active = well fitted inhibition curve with a large enough effect in the signal ratio, with a control signal flat, not every such curve was filed as active; inconclusive = small, poorly fitted or top-dose-only effect, or effect the other way, or a change in a side signal; the % refers to the signal ratio
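S3 HeLa stable clones carrying a lamin A-EGFP splicing minigene plus DsRed2 were seeded at 600 cells/well in Opti-MEM with 2% FBS, pin-dosed and incubated 48 h at 37°C. Acumen cytometry (488 nm) gave the GFP/RFP total-intensity ratio.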
Numbers stand for hits; i = inactive; ? = inconclusive; nt = no result shown; [ ] = another dose, or the depositor's remark. Rows were chosen to be rich in hits. Some 10% of all compounds tested hit in one or more screens of this group. Unless noted, calls come from the whole dose curve; as a rule, active = well fitted inhibition curve with a large enough effect (not every such curve was filed as active); inconclusive = small, poorly fitted or top-dose-only effect, or another doubt; inactive = no such curve, though single readings can be large or run the other way.

SMILES	PNC inhibitor	Luc counter	HPGD block	IMPase cell inh	ALDH1A1 inh	Lamin A splicing
CCCOCC(C)OCC(C)O (stereo not given)	nt	nt	i	nt	i	nt
O=C(/C=C/c1ccc(S(=O)(=O)NCc2ccco2)cc1)NCc1ccccc1Cl	i	nt	nt	i	28µM	i
CO[C@@H](C(C)C)[C@@H](C)[C@@H]1OC(=O)C[C@@H]1O	nt	nt	nt	nt	i[13.5 µM]	nt
COc1ccc(C=O)cc1COc1ccc(F)cc1F	i	i	32µM	i	8.9µM	i
CCc1cccc(CC)c1N(COC)C(=O)Cn1c(C)nc2ccccc21	nt	nt	nt	i	nt	nt
O=C(NC1CCCCC1)c1ccc(Cn2c(SCc3cccc(F)c3)nc3cccnc32)cc1	nt	nt	nt	nt	nt	i
COCCCNC(=O)c1cnn(-c2ccc(F)cc2F)c1C1CCNCC1	nt	nt	nt	nt	nt	i
CC1(C)O[C@H]2[C@@H](O1)[C@@H](On1nnc3ccc(Cl)cc31)O[C@@H]2[C@@H]1COC(C)(C)O1	nt	i[7.66 µM]	i	nt	i[13.5 µM]	nt
O=C(CSc1nccn1Cc1ccccc1)NCc1ccccc1Cl	nt	nt	nt	nt	nt	i
CC(=O)NC(Cc1c[nH]c2ccccc12)C(=O)OCC(=O)Nc1cc(C)on1 (stereo not given)	-92.2	i	i	i[1.84 µM]	i	i
Cc1cc(C(F)(F)F)c2c(=O)[nH]c(=O)n(Cc3ccccc3)c2n1	i	i	10µM	i	i	i
C=CC[C@@H](C(=O)O)c1ccccc1	nt	i[7.66 µM]	i	nt	i[13.5 µM]	nt
CC1=NN(c2ccccc2)C(=O)C1/C=C1\NC(=S)NC1=O (stereo not given)	nt	i	nt	nt	13µM	nt
O=C(Nc1ccc(Nc2ccccc2)cc1)C(Cl)Cl	-90.8	i	22.4µM	nt	12.6µM	i
CCc1cc2c(=O)c(-c3nc4ccccc4n3C)c(C(C)C)oc2c(CN2CCN(C)CC2)c1O	-104	i	?	i	?	?
O=c1c(Cl)c(Cl)cnn1Cc1nnc(-c2ccc(Cl)cc2)o1	nt	i	nt	nt	8.91µM	?
CCOC(=O)C[C@@H](C(=O)OCC)[C@@H]1CCCCC1=O	nt	nt	nt	nt	i[13.5 µM]	nt
COc1ccc(NC(=O)c2c(C(F)(F)F)nn(C)c2SCc2ccccc2)cc1	i	i	i	i	8.9µM	i
Cn1c(=O)cc(NCc2ccccc2)[nH]c1=O	-91	i	i	i	i	i
CCOC(=O)c1ccc(-n2c(CCC(=O)O)ccc2-c2ccccc2)cc1O	nt	nt	nt	i	nt	nt
Cc1ccc2c3c1C(=O)C(=O)N3C(C)(C)CC2C (stereo not given)	i	i	i	i	i	i
CC(C)c1nc(SCC(=O)N2CCOCC2)c2c(=O)n(C)c(=O)n(C)c2n1	-106	i	i	i	i	i
C/C(=C\C(=S)Nc1ccccc1)Nc1ccccc1	?	i	16µM	i	i	i
C=CC(C1=CC(=O)C(OC)=CC1=O)c1ccc(O)cc1 (stereo not given)	nt	i	i	nt	i	nt
CCOC(=O)CSc1nn(C)c(=S)s1	i	i	?	i	?	i
SMILES	PNC inhibitor	Luc counter	HPGD block	IMPase cell inh	ALDH1A1 inh	Lamin A splicing
COc1ccc(NC(=O)N2CCC(O)(c3cccnc3)CC2)c(OC)c1	-82.4	i	i	i	i	i
COc1ccc2nc(SCC(=O)NN)cc(C)c2c1	i	i	i	i	13µM	i
Cc1nc2nc[nH]c2cc1Br	i	i	i	i	i	i
S=C(NCc1ccco1)Nc1cc(Cl)c(Cl)cc1Cl	?	i	3.2µM	i	i	?
COc1ccc(S(=O)(=O)N2CCC(C(=O)N3CCOCC3)CC2)cc1	-100	i	i	i	i	i
Cc1cccc(OCCn2nc(C(=O)O)c3ccccc3c2=O)c1	i	i	28.2µM	i	i	i
CC1=Nn2c(nnc2-c2ccco2)SC1	i	i	32µM	i	18µM	i
COc1ccc(-c2n[nH]c(C)c2-c2cnn(-c3ccccc3)c2)c(O)c1	i	i	i	?	7.9µM	i
COC(=O)c1c(NC(=O)Cc2cccs2)sc2c1CCC(C)C2 (stereo not given)	?	i	13µM	i	14µM	i
CC(=O)c1ccc(NC(=O)CCSCCC(=O)Nc2ccc(C(C)=O)cc2)cc1	i	i	i	i	39.8µM	i
COc1ccc(CC(=O)Nc2cccc(C)n2)cc1OC	-81	i	i	nt	i	?
O=c1[nH]nc(Cc2ccc(Cl)cc2Cl)c2ccccc12	i	i	i	i	i	?
COc1ccc(C(=O)Nc2ccc(S(=O)(=O)NCc3ccco3)cc2)cc1OC	i	i	i	i	i	i
Cn1cccc1/C=C(/C#N)C(N)=S	i	i	i	nt	i	?
COC(=O)C1=C(N)Oc2cc(C)n(Cc3cccnc3)c(=O)c2C1c1ccccc1OC (stereo not given)	-85.9	i	i	?	?	i
O=C(c1cnn(C(=O)c2ccccc2)c1)c1ccccc1O	?	i	i	nt	2.2µM	i
Nc1nnc(CCc2ccccc2)s1	i	i	i	i	i	i
CCCCOC(=O)c1ccc(NC(=O)C2CCCO2)cc1 (stereo not given)	i	i	i	i	i	i
CCOC(=O)c1[nH]c2ccc(Br)cc2c1NC(=O)CCN1CCCC(C)C1 (stereo not given)	i	i	i	nt	i	?
O=C(O)C1=C[C@@H](c2ccccc2)C[C@@H](OCc2ccc(CO)cc2)O1	nt	nt	nt	nt	i	nt
O=C1c2ccccc2C(=O)N1Nc1ccccc1	-106	i	i	i	i	i
COc1ccccc1N1CCN(CC(=O)Nc2ccc3c(c2)OCCO3)CC1	nt	i	nt	nt	22.4µM	nt
O=C1CC(c2nc(-c3ccc(Cl)cc3)no2)CN1c1ccc2c(c1)OCCO2 (stereo not given)	nt	nt	nt	nt	nt	i
Cc1ccccc1-c1ccc(Nc2ccc(N3CCOCC3)cc2)nn1	i	i	i	i	8.9µM	?
O=C(c1ccc(S(=O)(=O)c2ccccc2Cl)c([N+](=O)[O-])c1)N1CCN(Cc2ccccc2)CC1	?	i	i	nt	14µM	?
